Laboratory results taken from PubChem BioAssay (NCATS).
Records with an inconclusive call do not appear. Calls of active or inactive are those of the source. Unless noted, calls follow the shape of the full dose curve.

Assays:
[1] = qHTS drug screen for cell cycle checkpoint inhibitors in PARPi-resistant BRCA-mutant ovarian cancer cell lines. (AID 1963452); conditions: PEO1/OlaR viability, CellTiter-Glo luminescence, 96 h; for Z-AUC: stronger effect = lower value; also: potency is read from the fitted curve at half-maximal effect
How it was run: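 PEO1, PEO4 and PEO1/OlaR ovarian cancer cells, 600 per well, exposed 96 h at 37C to a dilution series. Viability read by CellTiter-Glo luminescence, normalized to DMSO and empty wells; activity summarized as Z-AUC.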

[2] = target: Cytochrome P450 2C9 (Homo sapiens) (UniProt P11712); test: qHTS for inhibitors of CYP2C9 against the NCATS DSHEA and TCM libraries (AID 1919973; active = well fitted curve in the direction sought with a large enough effect; an effect the other way counts as inactive or inconclusive;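 also: luminogenic pro-luciferin CYP2C9 substrate turned into luciferin with NADPH regeneration; % is scaled to controls: 0 for no effect and ±100 for the full control effect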); conditions: recombinant CYP2C9 enzyme activity, luminescence; series mostly up to 34.1 µM
How it was run: (§1)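 Read-out is luminescence after P450-Glo detection (30 min, RT). Before that: 15 min compound–enzyme preincubation, then 30-45 min reaction with 1x NADPH regeneration solution, substrate concentration isoform-specific.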

[3] = target: Cytochrome P450 2C19 (Homo sapiens) (UniProt P33261); test: qHTS for inhibitors of CYP2C19 against the NCATS DSHEA and TCM libraries (AID 1919974; active = well fitted curve in the direction sought with a large enough effect; an effect the other way counts as inactive or inconclusive;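 also: luminescence from luciferin released by CYP2C19 oxidation of a pro-luciferin substrate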; also: potency is read from the fitted curve at half-maximal effect); conditions: CYP2C19 enzyme inhibition, luminescence qHTS; series mostly up to 34.1 µM
How it was run: as §1

[4] = KB-3-1 P-gp reporter qHTS against the NCATS DSHEA and TCM libraries (AID 1919975; active = well fitted curve in the direction sought with a large enough effect; an effect the other way counts as inactive or inconclusive; also: potency is read from the fitted curve at half-maximal effect); conditions: KB-3-1 parental cells, CellTiter-Glo luminescence viability, 72 h; series mostly up to 26.1 µM
How it was run: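 CellTiter-Glo luminescence viability readout; KB-3-1 parental cells, 500/well, attached ~4 h, then compound for ~72 h, 37C, 5% CO2. Bortezomib intraplate control.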

[5] = qHTS Counterscreen for compound interference against the NCATS DSHEA and TCM libraries (AID 1919978; active = well fitted curve in the direction sought with a large enough effect; an effect the other way counts as inactive or inconclusive;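 also: compounds preincubated with 1 µM D-luciferin or buffer before detection reagent; % of control where 0% means no effect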); conditions: firefly luciferase detection reagent interference, luminescence
How it was run: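 Luminescence counterscreen for detection-kit interference: compounds at 19.5 nM–39.8 uM final, 15 min RT with 1 uM D-luciferin or buffer only; detection reagent added, 30 min RT, then read.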

[6] = Dual reporter qHTS for agonist of Pregnane X Receptor (hPXR) against the NCATS DSHEA and TCM libraries: Fluorescence readout (AID 1920058; active = well fitted curve in the direction sought with a large enough effect; an effect the other way counts as inactive or inconclusive; also: 0% is about no effect); conditions: PXR dual reporter cells; series mostly up to 40 µM
How it was run: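 HepG2 hPXR-Luc, 2000 cells/well, 5 h attach; cpds ~24 h, 37 °C/5% CO2; CellTiter-Fluor 1 h; fluor. Ex/Em 405/540 nm = viability.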

[7] = target: Nuclear receptor subfamily 1 group I member 2 (Homo sapiens) (UniProt O75469); test: Dual reporter qHTS for agonist of Pregnane X Receptor (hPXR) against the NCATS DSHEA and TCM libraries: Luminescence readout (AID 1920059; active = well fitted curve in the direction sought with a large enough effect; an effect the other way counts as inactive or inconclusive; also: 0% is about no effect); conditions: hPXR dual reporter cells, luciferase luminescence agonist; series mostly up to 40 µM
How it was run: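 hPXR-Luc HepG2 cells, 2000/well in 5% charcoal-stripped FBS medium, attached 5 h, then exposed 24 h at 37C to compounds. Viability by CellTiter-Fluor, then luciferase luminescence with ONE-Glo.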

[8] = target: Nuclear receptor subfamily 1 group I member 2 (Homo sapiens) (UniProt O75469); test: Dual reporter qHTS for antagonist of Pregnane X Receptor (hPXR) against the NCATS DSHEA and TCM libraries: Luminescence Readout (AID 1920060; active = well fitted curve in the direction sought with a large enough effect; an effect the other way counts as inactive or inconclusive;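 also: HepG2 cells carrying hPXR luciferase reporter stimulated with rifampicin at 2 µM; 0% is about no effect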); conditions: hPXR dual reporter cells, luciferase luminescence, antagonist mode; series mostly up to 40 µM
How it was run: (§2)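 hPXR-Luc HepG2 cells exposed 24 h at 37 C to compounds with 2 uM rifampicin in antagonist mode; luciferase luminescence measured by ONE-Glo, with CellTiter-Fluor viability read beforehand.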

[9] = Dual reporter qHTS for antagonist of Pregnane X Receptor (hPXR) against the NCATS DSHEA and TCM libraries: Fluorescence Readout (AID 1920061; active = well fitted curve in the direction sought with a large enough effect; an effect the other way counts as inactive or inconclusive; also: 0% is about no effect); conditions: PXR dual reporter cells, antagonist mode; series mostly up to 40 µM
How it was run: as §2

[10] = target: Cytochrome P450 1A2 (Homo sapiens) (UniProt P05177); test: qHTS for inhibitors of CYPIA2 against the NCATS DSHEA and TCM libraries (AID 1919976; active = well fitted curve in the direction sought with a large enough effect; an effect the other way counts as inactive or inconclusive;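 also: light from luciferin formed by CYP1A2 from a pro-luciferin substrate; % is scaled to controls: 0 for no effect and ±100 for the full control effect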); conditions: recombinant CYP1A2 enzyme activity, luminescence; series mostly up to 37 µM
How it was run: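 CYP1A2 + luciferin substrate, 100 mM KPO4-type buffer; cmpd 15 min RT; 1x NADPH regen, 30-45 min RT dark; detection reagent 30 min RT; luminescence. Minus-enzyme wells as background; furafylline intraplate control.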

[11] = measured here: PEO1 parental Z-AUC

Chain of Nuclear receptor subfamily 1 group I member 2 (Homo sapiens) (O75469 whole entry, looked up): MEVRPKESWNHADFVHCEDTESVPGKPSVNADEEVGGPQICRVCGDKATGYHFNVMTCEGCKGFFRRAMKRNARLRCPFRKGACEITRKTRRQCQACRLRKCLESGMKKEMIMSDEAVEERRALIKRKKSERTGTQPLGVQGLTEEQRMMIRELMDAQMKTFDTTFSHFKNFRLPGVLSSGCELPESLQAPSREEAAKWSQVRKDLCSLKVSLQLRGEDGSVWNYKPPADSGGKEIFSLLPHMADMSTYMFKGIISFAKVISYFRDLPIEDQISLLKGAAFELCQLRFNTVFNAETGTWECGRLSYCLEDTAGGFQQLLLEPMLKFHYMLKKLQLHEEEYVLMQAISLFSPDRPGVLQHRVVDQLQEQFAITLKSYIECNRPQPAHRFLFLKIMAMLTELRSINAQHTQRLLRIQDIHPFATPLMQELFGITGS
Chain of Cytochrome P450 2C19 (Homo sapiens) (P33261 whole entry, looked up): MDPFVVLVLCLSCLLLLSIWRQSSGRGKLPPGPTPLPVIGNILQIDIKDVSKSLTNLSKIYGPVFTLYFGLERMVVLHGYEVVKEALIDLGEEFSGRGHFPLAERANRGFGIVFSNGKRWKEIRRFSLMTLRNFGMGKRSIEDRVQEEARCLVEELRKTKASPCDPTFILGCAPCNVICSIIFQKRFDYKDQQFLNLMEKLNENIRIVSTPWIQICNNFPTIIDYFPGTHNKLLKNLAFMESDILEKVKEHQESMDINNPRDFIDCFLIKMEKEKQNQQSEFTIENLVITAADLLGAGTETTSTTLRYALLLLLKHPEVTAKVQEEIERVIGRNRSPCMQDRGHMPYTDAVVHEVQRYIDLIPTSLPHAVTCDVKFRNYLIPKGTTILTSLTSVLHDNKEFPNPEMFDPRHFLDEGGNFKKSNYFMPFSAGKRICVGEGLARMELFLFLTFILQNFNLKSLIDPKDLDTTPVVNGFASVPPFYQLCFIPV
Chain of Cytochrome P450 2C9 (Homo sapiens) (P11712 whole entry, looked up, canonical isoform): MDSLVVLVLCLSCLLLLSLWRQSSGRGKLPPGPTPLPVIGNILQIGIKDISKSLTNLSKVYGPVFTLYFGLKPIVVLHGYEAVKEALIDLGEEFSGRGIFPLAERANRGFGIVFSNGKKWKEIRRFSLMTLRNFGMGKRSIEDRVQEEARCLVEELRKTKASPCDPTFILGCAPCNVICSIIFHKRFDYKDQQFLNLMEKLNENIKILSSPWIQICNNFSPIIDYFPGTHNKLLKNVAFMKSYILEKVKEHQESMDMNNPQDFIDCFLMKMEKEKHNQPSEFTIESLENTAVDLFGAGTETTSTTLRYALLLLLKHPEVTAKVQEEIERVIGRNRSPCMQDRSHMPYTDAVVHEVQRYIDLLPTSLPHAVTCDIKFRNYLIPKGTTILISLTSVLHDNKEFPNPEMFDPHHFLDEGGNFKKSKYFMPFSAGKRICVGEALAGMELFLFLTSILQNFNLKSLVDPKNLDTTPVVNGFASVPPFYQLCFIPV
Chain of Cytochrome P450 1A2 (Homo sapiens) (P05177 whole entry, looked up): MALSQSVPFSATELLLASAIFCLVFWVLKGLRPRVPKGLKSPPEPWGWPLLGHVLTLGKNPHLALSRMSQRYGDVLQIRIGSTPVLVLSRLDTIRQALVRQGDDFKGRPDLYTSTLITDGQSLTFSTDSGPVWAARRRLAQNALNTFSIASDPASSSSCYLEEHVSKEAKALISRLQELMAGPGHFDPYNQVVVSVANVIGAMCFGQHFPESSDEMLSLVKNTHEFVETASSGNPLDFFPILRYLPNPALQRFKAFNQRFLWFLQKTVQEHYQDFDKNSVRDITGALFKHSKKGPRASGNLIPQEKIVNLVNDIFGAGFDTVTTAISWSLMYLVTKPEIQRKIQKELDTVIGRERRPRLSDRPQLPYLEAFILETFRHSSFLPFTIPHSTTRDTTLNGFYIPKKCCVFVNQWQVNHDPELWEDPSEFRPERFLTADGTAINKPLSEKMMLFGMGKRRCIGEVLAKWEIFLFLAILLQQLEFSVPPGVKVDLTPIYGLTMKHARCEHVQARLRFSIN

## CCOC(=O)c1ccc(OC(=O)CCCCCN=C(N)N)cc1
[1]
  Z-AUC: 1.08 (inactive)
[1]; [11]
  Z-AUC: 1.13
[1]; measured here: PEO4 Z-AUC
  Z-AUC: 0.861

## CC(C)C[C@H](NC(=O)[C@H](CCc1ccccc1)NC(=O)CN1CCOCC1)C(=O)N[C@@H](Cc1ccccc1)C(=O)N[C@@H](CC(C)C)C(=O)[C@@]1(C)CO1
[1]
  Potency: 9.8 nM (active)
[1]; [11]
  Z-AUC: -3.02
[1]; measured here: PEO4 Z-AUC
  Z-AUC: -2.77

## COc1ncnc(NS(=O)(=O)c2ccc(N)cc2)c1OC
[1]
  Z-AUC: 1.84 (inactive)
[1]; [11]
  Z-AUC: 1.63
[1]; measured here: PEO4 Z-AUC
  Z-AUC: 1.91

## CN(CCOc1ccc(CC2SC(=O)NC2=O)cc1)c1ccccn1 (stereo not given)
[1]
  Z-AUC: 0.844 (inactive)
[1]; [11]
  Z-AUC: 0.498
[1]; measured here: PEO4 Z-AUC
  Z-AUC: 0.826

## CCCc1nc(C)c2c(=O)[nH]c(-c3cc(S(=O)(=O)N4CCN(CC)CC4)ccc3OCC)nn12
[1]
  Z-AUC: 1.15 (inactive)
[1]; [11]
  Z-AUC: 0.477
[1]; measured here: PEO4 Z-AUC
  Z-AUC: 0.621

## Cc1cccc(N(C)C(=S)Oc2ccc3ccccc3c2)c1
[1]
  Z-AUC: 0.688 (inactive)
[1]; [11]
  Z-AUC: 0.339
[1]; measured here: PEO4 Z-AUC
  Z-AUC: 0.795

## Nc1nc(N)c2nc(CNc3ccc(C(=O)NC(CCC(=O)O)C(=O)O)cc3)cnc2n1 (stereo not given)
[1]
  Z-AUC: 0.0258 (inactive)
[1]; [11]
  Z-AUC: 0.192
[1]; measured here: PEO4 Z-AUC
  Z-AUC: 1.1

## CC(N)C12CC3CC(CC(C3)C1)C2 (stereo not given)
[1]
  Z-AUC: 0.887 (inactive)
[1]; [11]
  Z-AUC: 0.571
[1]; measured here: PEO4 Z-AUC
  Z-AUC: 0.722

## COC(=O)Nc1nc2ccc(S(=O)c3ccccc3)cc2[nH]1 (stereo not given)
[1]
  Z-AUC: 0.889 (inactive)
[1]; [11]
  Z-AUC: 0.292
[1]; measured here: PEO4 Z-AUC
  Z-AUC: 0.543

## NC(=O)c1cccc(N)c1
[1]
  Z-AUC: 1.42 (inactive)
[1]; [11]
  Z-AUC: 1.33
[1]; measured here: PEO4 Z-AUC
  Z-AUC: 0.943

## O=C(O)CCn1c2c(c3ccccc31)C[C@H](NS(=O)(=O)c1ccc(F)cc1)CC2
[1]
  Z-AUC: 0.321 (inactive)
[1]; [11]
  Z-AUC: 0.0173
[1]; measured here: PEO4 Z-AUC
  Z-AUC: 0.558

## O=P(O)(O)C(O)(Cc1cccnc1)P(=O)(O)O
[1]
  Z-AUC: 0.331 (inactive)
[1]; [11]
  Z-AUC: 0.503
[1]; measured here: PEO4 Z-AUC
  Z-AUC: 0.956

## CCCCCCNC(=O)n1cc(F)c(=O)[nH]c1=O
[1]
  Z-AUC: 1.08 (inactive)
[1]; [11]
  Z-AUC: 0.601
[1]; measured here: PEO4 Z-AUC
  Z-AUC: 0.733

## CCCCS(=N)(=O)CCC(N)C(=O)O (stereo not given)
[1]
  Z-AUC: -0.0852 (inactive)
[1]; [11]
  Z-AUC: 0.0714
[1]; measured here: PEO4 Z-AUC
  Z-AUC: 0.126

## COc1ccc2cc3[n+](cc2c1OC)CCc1cc2c(cc1-3)OCO2
[2]
  outcome: inactive
[3]
  Potency: inactive
[4]
  Potency: 2000 nM (active)
[5]
  max response: -1.19% (inactive)
[6]
  outcome: inactive
[7]
  outcome: inactive
[8]
  outcome: inactive
[9]
  outcome: inactive
[1]
  Z-AUC: 0.64 (inactive)
[1]; [11]
  Z-AUC: -0.712
[1]; measured here: PEO4 Z-AUC
  Z-AUC: 0.437

## O=C(O)c1cc(=O)[nH]c(=O)[nH]1
[1]
  Z-AUC: 0.444 (inactive)
[1]; [11]
  Z-AUC: -0.118
[1]; measured here: PEO4 Z-AUC
  Z-AUC: -0.128

## COc1cc2c(Nc3ccc(Br)cc3F)ncnc2cc1OCC1CCN(C)CC1
[1]
  Z-AUC: 0.231 (inactive)
[1]; [11]
  Z-AUC: 0.081
[1]; measured here: PEO4 Z-AUC
  Z-AUC: -0.0991

## CC(=O)Oc1ccccc1C(=O)Nc1ncc([N+](=O)[O-])s1
[1]
  Z-AUC: 0.99 (inactive)
[1]; [11]
  Z-AUC: 0.864
[1]; measured here: PEO4 Z-AUC
  Z-AUC: 0.834

## CCn1cc(C(=O)O)c(=O)c2cc(F)c(N3CCN(C)CC3)cc21
[1]
  Z-AUC: 1.22 (inactive)
[1]; [11]
  Z-AUC: 0.931
[1]; measured here: PEO4 Z-AUC
  Z-AUC: 1.07

## CCC(=O)O[C@]1(C(=O)CCl)[C@@H](C)C[C@H]2[C@@H]3CCC4=CC(=O)C=C[C@]4(C)[C@@]3(F)[C@@H](O)C[C@@]21C
[1]
  Z-AUC: -0.206 (inactive)
[1]; [11]
  Z-AUC: 0.492
[1]; measured here: PEO4 Z-AUC
  Z-AUC: -0.658

## CCOC(=O)c1ccc(C#Cc2ccc3c(c2)C(C)(C)CCS3)nc1
[1]
  Z-AUC: 1.4 (inactive)
[1]; [11]
  Z-AUC: 1.62
[1]; measured here: PEO4 Z-AUC
  Z-AUC: 1.15

## CN(C)c1ccc(C(=C2C=CC(=[N+](C)C)C=C2)c2ccc(N(C)C)cc2)cc1
[1]
  Z-AUC: -1.19 (inactive)
[1]; [11]
  Z-AUC: -1.68
[1]; measured here: PEO4 Z-AUC
  Z-AUC: -1.8

## CNC(=O)c1cc(Oc2ccc(NC(=O)Nc3ccc(Cl)c(C(F)(F)F)c3)cc2)ccn1
[1]
  Z-AUC: 0.739 (inactive)
[1]; [11]
  Z-AUC: 0.309
[1]; measured here: PEO4 Z-AUC
  Z-AUC: 0.253

## COCCCOc1cc(C[C@@H](C[C@H](N)[C@@H](O)C[C@H](C(=O)NCC(C)(C)C(N)=O)C(C)C)C(C)C)ccc1OC
[1]
  Z-AUC: 1.16 (inactive)
[1]; [11]
  Z-AUC: 1.52
[1]; measured here: PEO4 Z-AUC
  Z-AUC: 1.51

## COc1ccc(C(=O)CC(=O)c2ccc(C(C)(C)C)cc2)cc1
[1]
  Z-AUC: 1.49 (inactive)
[1]; [11]
  Z-AUC: 0.772
[1]; measured here: PEO4 Z-AUC
  Z-AUC: 1.06

## Cn1c(=O)c2c(ncn2CC(O)CO)n(C)c1=O (stereo not given)
[1]
  Z-AUC: 0.897 (inactive)
[1]; [11]
  Z-AUC: 0.956
[1]; measured here: PEO4 Z-AUC
  Z-AUC: 0.893

## CCc1cc(C(N)=S)ccn1
[1]
  Z-AUC: 0.368 (inactive)
[1]; [11]
  Z-AUC: -0.0543
[1]; measured here: PEO4 Z-AUC
  Z-AUC: -0.17

## NNC(=O)c1ccncc1
[3]
  Potency: 12600 nM (active)
[4]
  Potency: inactive
[10]
  outcome: inactive
[5]
  max response: 1.88% (inactive)
[6]
  outcome: inactive
[7]
  outcome: inactive
[8]
  outcome: inactive
[9]
  outcome: inactive
[1]
  Z-AUC: 0.416 (inactive)
[1]; [11]
  Z-AUC: 1.78
[1]; measured here: PEO4 Z-AUC
  Z-AUC: 1.56

## Clc1ccccc1CN1CCc2sccc2C1
[1]
  Z-AUC: 0.114 (inactive)
[1]; [11]
  Z-AUC: 0.0683
[1]; measured here: PEO4 Z-AUC
  Z-AUC: 0.329

## O=C(O)c1cccnc1
[3]
  Potency: inactive
[4]
  Potency: inactive
[6]
  outcome: inactive
[7]
  outcome: inactive
[8]
  outcome: inactive
[9]
  outcome: inactive
[1]
  Z-AUC: 0.136 (inactive)
[1]; [11]
  Z-AUC: -0.782
[1]; measured here: PEO4 Z-AUC
  Z-AUC: -0.146

## CC[C@H](NC(C)C)[C@H](O)c1ccc(O)c2[nH]c(=O)ccc12
[1]
  Z-AUC: -0.979 (inactive)
[1]; [11]
  Z-AUC: 0.0863
[1]; measured here: PEO4 Z-AUC
  Z-AUC: 0.0233
